Results from PubChem BioAssay AID651702 (NMMLSC, 2012).
“And” between values parts separate entries of the source, which are not always exact repeats. Equal values may be shown once. The whole screen tested about 360,000 compounds, of which about 2,400 (0.67%) were called active. This is one part of a sample in which actives are shown more often than they occur.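 How the source made its calls: active means inhibition above about 55% (limit read from the data); inconclusive means no clear call, values can overlap the other calls; inactive means the rest.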

Assay: LAMP-1 surface exposure blockers, TALL-104 cells – cell-based, flow cytometry, MLPCN library, primary screen (AID 651702)
Settings: TALL-104 LAMP-1 surface exposure, at 10 µM, stronger effect = higher value, cells stimulated with thapsigargin and PMA

inhibition, active:
COc1ccc2sc(-c3ccc(N(C)C)cc3)c(-c3ccc4cc[nH]c4c3)c2c1 72%
O=C(Cc1csc(Nc2nc(=S)[nH]c3ccccc23)n1)NCCCN1CCN(c2cccc(Cl)c2)CC1 56.9%
Cc1oc(-c2ccccc2Cl)[n+]([O-])c1C 58.5%
CCc1ccc(-c2cc3c(=O)n(CC(=O)NCCCN4CCN(Cc5ccccc5)CC4)nc(C)n3n2)cc1 57.5%
O=C(Nc1ccccc1)c1cccnc1Nc1ccccc1 99.9%
COc1ccc(C)cc1Nc1n[n+](-c2ccccc2)c(-c2cccc(Cl)c2Cl)s1 93.6%
COc1ccc(CCNCc2c(-c3ccccc3)n(C)c3ccccc23)cc1 90.8%
Cc1ccccc1CN1C[C@@H]2C[C@@H](c3cn(C)nc3-c3ccccc3)N3CCC[C@@]23C1=O 82.4%
CCCCNC(=O)C(C)N(CCN(C)C)C(=O)CCCN1C(=O)NC(c2ccc(Cl)cc2)C(C(=O)OCc2ccccc2)=C1C (stereo not given) 65.1%
CCN1/C(=C\c2ccc3ccccc3[n+]2CC)Sc2cc(C)ccc21 63.6%
CCN1C(=O)[C@H]2[C@@H](c3ccc(-c4ccc(F)cc4)cc3)N[C@@](Cc3ccccc3)(C(=O)OC)[C@H]2C1=O 97.9%
O=C(NCCc1c[nH]c2ccccc12)C1CCN(Cc2ccc(Br)cc2)CC1 77%
CC(=O)C[C@@H](O)CC(=O)[C@H]1OC(=O)CCCCCCc2ccccc21 58.1%
CCN1CCN(CCNC(=O)c2ccc(/C=C3/Sc4ccccc4N(Cc4cccc(C)c4)C3=O)cc2)CC1 86.2%
CN1CCN(C2Cc3ccc(Cl)cc3Sc3ccc(F)cc32)CC1 (stereo not given) 63.7%
Cc1cccc2sc(N(CCCN(C)C)C(=O)CCS(=O)(=O)c3ccccc3)nc12 90.8%
O=C(NC1=CC(=O)c2ccccc2C1=O)c1ccccc1 108%
CN(C)CCNC(=O)c1ccc(-c2cn3c(-c4ccc(Oc5ccccc5)cc4)cnc3cn2)cc1 57.2%

inhibition, inactive:
CCCn1nc(C(=O)Nc2ccc3nc(C)sc3c2)c2ccccc2c1=O -2.4%
COc1ccc(-c2cc(NC=O)c3ncc(-c4cc(OC)c(OC)c(OC)c4)n3c2)c(OC)c1 28.6%
NC(=S)NN=C1CCCC(C(F)(F)F)C1 (stereo not given) -3%
COc1cccc(NC(=O)C2CCCN2C(=O)OCc2ccccc2)c1 (stereo not given) -0.8%
COc1ccc(CC(N)c2csc(NC(=O)NC(c3ccccc3)c3ccccc3)n2)cc1 (stereo not given) 11.2%
COc1cccc(CNc2ncc(-c3ccccc3)n2C)c1 1%
C=CCn1c(CCNC(=O)c2ccccc2F)nnc1SCC(=O)Nc1ccc(OC)cc1 -1.4%
OC(COCC1COc2ccccc2O1)CN1CCN(c2ccc(F)cc2)CC1 (stereo not given) -15.5%
COc1ccc(C(O)C(O)(C(=O)OC(C)C)c2ccc(C)cc2)cc1 (stereo not given) -2.2%
CCOC(=O)C1CCN(C(=O)CN2C(=O)c3cccnc3Oc3ccc(C)cc32)CC1 -4.5%
CCc1ccc(Nc2n[n+](-c3ccccc3)c(-c3cccc(Cl)c3Cl)s2)cc1 5.9%
COc1cccc(CN(C)CC(=O)Nc2ccccc2C(=O)Nc2ccccc2)c1 8.4%
COc1ccc(C)cc1NC(=O)C(OC(=O)c1cccc(S(=O)(=O)N(C)c2ccccc2)c1)c1ccccc1 (stereo not given) 0.3%
CCCC(NC(=O)c1ccccc1)c1nc2ccccc2n1Cc1ccc(C(=O)OC)o1 (stereo not given) 0.5%
CCCC(=O)NC(=S)Nc1ccc(CN2CCOCC2)cc1 -6.2%
CCC(C(=O)NCc1cccnc1)n1nc(C)c2sc3ccccc3c2c1=O (stereo not given) 5.3%
Cc1cccc(C)c1NC(=O)N1CC(C)OC(C)C1 (stereo not given) -0.4%
O=C(O)Cc1csc(-c2cccc(Oc3ccccc3)c2)n1 -3.1% and -3.3%
Cc1ccccc1CSCCNC(=O)c1ccc(N(C)S(=O)(=O)c2ccccc2)cc1 6.2%
CCOC(=O)C1(C)CCCN(C(=O)c2ccc(N(C)C)cc2)C1 (stereo not given) -2.4%
Cc1cccc(-c2ncc(CN3CCC(CO)(CCCc4ccccc4)CC3)cn2)c1 2.3%
CC(C)Cc1nnc(NC(=O)CN2C(=O)NC3(CCCCC3)C2=O)s1 -0.9%
Cc1ccc(C2(c3ccc(C)cc3)NC(=O)N(Cc3c(C)noc3C)C2=O)cc1 4.4%
COc1ccccc1NS(=O)(=O)c1ccc(C)c(C(=O)NCC(c2ccco2)N(C)C)c1 (stereo not given) 3.6%
CCc1ccc(-c2cc(C(=O)NN3CCN(C)CC3)c3ccccc3n2)cc1 -2.9%
CCc1ccccc1N(CC(=O)NCCSCc1ccco1)S(C)(=O)=O -0.4%
Cc1cc(NC(=O)CSc2ncc(C(F)(F)F)cc2Cl)no1 5.6%
CCOc1ccc(C(C)=O)cc1COC(=O)CNC(=O)c1cccs1 -4.6%
Cc1ccc(NC(=S)N2CCCC(c3ccccc3)=N2)cc1 2.5%
O=C1CCC([N+](=O)[O-])C(c2ccccc2Br)N1 (stereo not given) -1.2%
O=C(O)C(F)(F)C(NCc1ccccc1)c1ccccc1 (stereo not given) 2.5%
C[N+](C)(C)CCNC(=O)c1c[nH]c2ccccc12 -7.5%
COc1cccc(NC(=O)CSc2nccn(-c3ccc4c(c3)OCCO4)c2=O)c1 -0.2%
CSc1ncccc1C(=O)OCC(=O)N1CCOCC1 0.7%
O=C(NCC1CCCO1)C1CCN(C2CCN(C(=O)C3CCCCC3)CC2)CC1 (stereo not given) 1.8%
O=C(Nc1ccc(Cl)cn1)c1ccccc1-c1ccccc1 -5.1%
O=c1cc(CO)oc(C(Nc2cccc(C(F)(F)F)c2)c2ccccn2)c1O (stereo not given) 1.7%
Cc1ccc(S(=O)(=O)N2CCC(=O)N([C@H](COCc3ccccc3)C(C)C)CC2)cc1 -7.5%
CCOC(=O)C1(CCOc2ccccc2)CCN(C(=O)c2cncs2)CC1 -0.8%
Cn1c(=O)c2c(n(Cc3ccccc3)c1=O)NC(=O)C2CC(=O)N1CCc2ccccc2C1 (stereo not given) 5.7%
COc1ccc(CC(=O)N[C@@H]2c3cc(OC)c(OC)cc3C[C@H]2OCc2ccccc2)cc1 -2.2%
O=C(CNCc1ccc(Cl)cc1)Nc1cccc(C(=O)O)c1 2.8%
CC(C)(C)c1ccc(C(=O)N2CCN(CCNC(=O)C(=O)Nc3ccc(F)cc3)CC2)cc1 -0.5%
CCOc1ccc(NC(=O)CN(C)C(=O)CCSc2ccc(F)cc2)cc1OCC 14.3%
COc1ccc(C(O)c2nc(-c3ccc(OC)nc3)cs2)cc1 (stereo not given) -0.4%
C#CCN1CC(C)/C(=N/O)CC1C (stereo not given) 0.9%
COC(=O)[C@@]12CCCN1[C@H](c1ccc(-c3ccc(F)cc3)c(OC)c1)[C@H]1C(=O)N(C)C(=O)[C@H]12 -14%
C(=C\c1ccccc1)/CSc1nnc(-c2cccnc2)n1Cc1ccco1 -1%
CC(CCc1ccc(O)cc1)NCc1ccc(Cl)cc1Cl (stereo not given) 3.5%
CCOC(=O)CCCNC(=O)CN1C(=O)NC(CCc2ccccc2)C1=O (stereo not given) -0.3%
Cc1ccc([N+](=O)[O-])c(OCCCNCC(C)O)c1 (stereo not given) 0%
CN(C(=O)CN1CCN(c2cc(-c3ccc(OCc4ccccc4)cc3)ncn2)CC1)c1ccccc1 -3.7%
CC1=NCCN1S(=O)(=O)c1ccc(Br)c(C)c1 -1.3%
Cc1nc(-c2ccc(Cl)cc2)sc1C1(C)CC(c2ccccc2F)=NO1 (stereo not given) 5.5%
NS(=O)(=O)c1ccc(CCNC(=O)CCCn2c(SCC(=O)N3CCCC3)nc3ccsc3c2=O)cc1 -2.5%
Cc1ccc(-c2cnc(NC(=O)CCC(=O)N(C)Cc3ccccc3)n2C)cc1 -1.9%
CC(C)CN1CC(C)C(=O)N(c2ccccc2)C1=S (stereo not given) 1.4%
Cc1ccccc1OS(=O)(=O)c1cccc([N+](=O)[O-])c1 -1.4%
CC(=O)NCC(=O)N(Cc1ccco1)C1(C(=O)NC2CCCC2)CCCCC1 4.1%
O=C(CCn1nnc2ccccc21)OCC(=O)c1ccc([N+](=O)[O-])cc1 -4.6%
CCOC(=O)C1=C(C)N(C[C@@H]2CC[C@@H](Cc3ccc(-c4ccccc4)cc3)O2)C(=O)NC1c1ccc([N+](=O)[O-])cc1 (stereo not given in full) 1.6%
O=C(CSc1ccccc1)Nc1nnc(/C=C/c2ccccc2)s1 -0.2%
CCOC(=O)[C@]12CCCC=C1N(CCC1=CCCCC1)C(=O)[C@H](CC(=O)NCCCCc1ccccc1)C2 11.5%
Cc1ccc(S(=O)(=O)N2CCN(C(=O)c3cc(S(=O)(=O)N4CCOCC4)ccc3F)CC2)cc1 -3%
OCCNCCOc1ccc(Cl)c(Cl)c1 6.6%
Cc1cccc(OCC(O)Cn2c(=N)n(CCN3CCOCC3)c3ccccc32)c1 (stereo not given) 1.7%
CC(=O)N1C[C@@H](CO)[C@@H](N(C)C(=O)c2ccco2)C[C@H]1c1ccccc1 -2%
C[C@H](CO)N1C[C@H](C)[C@@H](CN(C)Cc2ccc3c(c2)OCO3)OCc2cnnn2CCCC1=O 2.5%
O=C(Cc1ccc(-n2c(=O)[nH]c3ccccc3c2=O)cc1)N1CCN(c2cccc(Cl)c2)CC1 -0.7%
CCOC(=O)C1(C)CCCN(C(=O)c2cccc(Cl)c2)C1 (stereo not given) 1.7%
CCOC(=O)C1=C(C)NC2=C(C(=O)CC(C)(C)C2)C1c1ccsc1 (stereo not given) 0.2%
O=C(CN1C(=O)/C(=C\c2ccc(C(F)(F)F)cc2)Sc2ccccc21)NCc1ccco1 -0.7%
